Screens from PubChem BioAssay.
Rows were chosen to be rich in hits. Some 1.1% of all compounds tested hit in one or more screens of this group.
GC-A act: GC-A (human) enzyme activation. P16066. AID 1671463. actives 0.14% (n = 370,000). HEK293 GC-A cells, cGMP TR-FRET, EC30 ANP; 0% at EC30 ANP, 100% saturating ANP. activation, % at 10 µM; in the data active means activation above about 40%
FAS TE block: inhibitors of human fatty acid synthase thioesterase domain; inhibition, % at 15 µM; actives 0.67% (n = 360,000); recombinant FAS-TE, OMFH fluorogenic substrate, fluorescence endpoint; AID 602261;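 active means compounds whose normalised, plate-corrected inhibition of enzyme fluorescence in the single-dose primary screen is 50% or more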
NPR2 activator: GC-B (human) receptor activation. actives 0.11% (n = 370,000). AID 1920062. HEK293-GC-B cells, CNP EC30, cGMP TR-FRET; 0% at EC30 CNP, 100% saturating CNP. activation, % at 10 µM;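 active means activation at 10 µM reaching about 35% in either raw or pattern-adjusted values, limit read from the data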
aDG glyco act: increases alpha dystroglycan glycosylation; actives 0.22% (n = 360,000); Pro5-aDG cells, alpha-DG glycosylation AlphaScreen (IIH6); 0% Pro5, 100% B10-LARGE cell signal; activation, % at 10 µM;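 active means activation of at least 8% versus controls, or a plate z-score of at least 8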;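 further: Pro5 are CHO cells carrying HIG-tagged alpha-DG that lacks glycosylation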
FAS-TE conf: FAS thioesterase (human) inhibition, confirmation | shares compounds with FAS TE block | recombinant FAS-TE, OMFH fluorogenic substrate, fluorescence | inhibition, % at 15 µM | actives 45% (n = 2,300) | AID 624325;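 active means compounds inhibiting the enzyme by at least 50% at 15 µM in any one of the replicates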
Hits are given with their value; i = inactive; nt = no result shown.

SMILES	GC-A act	FAS TE block	NPR2 activator	aDG glyco act	FAS-TE conf
C[C@@]12C(=O)Nc3ccc(Br)cc3C(=O)N1[C@H]1c3cc(Br)ccc3OC[C@@H]1[C@@H]2c1ccccc1	i	64	i	i	i
Cc1ccc(C(Nc2ccccc2)c2ccc3ccc(C)nc3c2O)c(C)c1 (stereo not drawn)	i	nt	i	nt	nt
CCN1C(=O)[C@H]2[C@@H](c3ccc(-c4ccc(F)cc4)c(OC)c3)N[C@@](CC(C)C)(C(=O)OC)[C@H]2C1=O	i	nt	i	nt	nt
COc1cc2nc3n(c(=O)c2cc1OC)-c1cc2ccccc2cc1C(=O)NC3Cc1ccccc1 (stereo not drawn)	i	52.7	i	i	i
COc1ccc(C2c3[nH]c4ccccc4c3C[C@H]3C(=O)N(c4ccccc4C(=O)N4CCC(C(=O)O)CC4)C(=O)N23)cc1 (stereo partly drawn)	i	i	i	i	nt
Cc1ccc(NS(=O)(=O)c2cccc(C(=O)N/N=C/c3c(C)nn(-c4ccccc4)c3N3CCCC3)c2)c(C)c1	i	51	i	i	i
Cc1ccc(C)c(C(=O)COC(=O)c2cc([N+](=O)[O-])ccc2NCCO)c1	i	62	i	i	i
CCC1=NN(C(=O)c2cccc(Br)c2)C(O)(c2ccc(Br)cc2)C1 (stereo not drawn)	i	52	i	i	i
COc1ccc(-n2c(SCC(=O)Nc3ccc(NC(C)=O)cc3)nc3c([nH]c4ccccc43)c2=O)cc1OC	i	i	i	i	nt
CC(C)CC1NC(=O)c2cc3ccccc3cc2-n2c1nc1cc(Cl)ccc1c2=O (stereo not drawn)	i	82.5	i	i	i
Cc1ccc(OCCn2c(CCNC(=O)c3ccc(F)cc3F)nc3ccccc32)cc1	i	nt	i	nt	nt
Cc1ccc(-c2csc3nc(C(C)C)oc(=O)c23)c(C)c1	i	86	i	i	69
CCCCCCCCN1CCS(=O)(=O)N(Cc2ccc(F)cc2)C(C(=O)OC)C1 (stereo not drawn)	i	nt	i	nt	nt
CCS(=O)(=O)c1ccc(-c2csc(-c3ccccc3Cl)n2)c(Cl)c1Cl	i	72	i	i	i
O=C(/C=C/c1cc([N+](=O)[O-])ccc1OC(F)F)NCc1ccc(Cl)cc1	i	80	i	i	88
CN1CCc2c(sc(NC(=O)Cc3ccccc3)c2C(N)=O)C1	i	i	i	i	nt
O=C(COC(=O)c1ccc([N+](=O)[O-])o1)Nc1cccc(S(=O)(=O)N2CCCCC2)c1	i	i	i	i	nt
O=C(Nc1ccc(-n2cc(Br)cn2)cc1)c1ccncc1	i	i	i	i	nt
COc1ccc(S[C@@H](CCN2CC[C@H](NC(=O)OCc3ccccc3)CCC2=O)c2ccccc2)cc1	i	i	i	i	nt
CN1C(=O)C[C@@](C#N)(C(=O)NCc2ccccc2)[C@H]1c1ccccc1	i	nt	i	nt	nt
N#C/C(=C\c1ccccc1[N+](=O)[O-])C(=O)NCc1ccccc1	i	i	i	i	nt
COc1cc(/C=N/NC(=O)c2cncc(Br)c2)cc([N+](=O)[O-])c1O	i	57.5	i	i	69.5
C/C=C/C=C/C(=O)c1cc(C)c(OC(=O)CNC(=O)OC(C)(C)C)c(C)c1O	i	nt	i	nt	nt
CCc1ccc(S(=O)(=O)ON2C(=O)c3ccccc3C2=O)cc1	i	81	i	i	72
C[C@@H]1CCCCO[C@H](CN(C)C(=O)Nc2ccc3c(c2)OCO3)[C@H](C)CN([C@@H](C)CO)C(=O)c2cc(NS(=O)(=O)c3ccc(Cl)cc3)ccc2O1	i	59	i	i	i
SMILES	GC-A act	FAS TE block	NPR2 activator	aDG glyco act	FAS-TE conf
COc1cc2c(cc1NC(=O)C(C)N1CCN(S(=O)(=O)c3ccccc3[N+](=O)[O-])CC1)oc1ccccc12 (stereo not drawn)	i	53.7	i	i	i
Cc1ccc(S(=O)(=O)N(C)C)cc1NC(=O)[C@H](Cc1ccccc1)N1C(=O)c2ccccc2C1=O	i	53	i	i	i
COCC(=O)N(C[C@H]1[C@H](c2ccccc2)[C@@H](CO)N1C(=O)NC(C)C)C(C)C	i	nt	i	nt	nt
O=C(CC1CCCC1)N[C@@H](Cc1cccnc1)C(=O)N1CCC[C@H]1C(=O)NC1CCCC1	i	nt	i	nt	nt
C[C@@H]1CCCCO[C@@H](CN(C)S(=O)(=O)c2cccs2)[C@@H](C)CN([C@H](C)CO)C(=O)c2cc(NS(=O)(=O)c3ccccc3)ccc2O1	i	63	i	i	i
Cc1c(NC(=O)C(C)OC(=O)c2cc(-c3cccc4ccccc34)nc3ccccc23)c(=O)n(-c2ccccc2)n1C (stereo not drawn)	i	72.9	i	i	i
C[C@@]12C(=O)Nc3ccc(Cl)cc3C(=O)N1[C@H]1c3cc(Br)ccc3OC[C@@H]1[C@@H]2c1ccccc1	i	91	i	i	i
N#Cc1ccc(Oc2ccc(-c3nc4ccccc4nc3-c3ccccc3)cc2)cc1C#N	i	70	i	i	i
O=C1c2ccc3c4c(ccc(c24)C(=O)N1c1cccc(O)c1)CC3	i	i	i	i	nt
Cc1cc(C)cc(N(CC(=O)NC2CCC(C)CC2)S(=O)(=O)c2ccc(C)c(C)c2)c1 (stereo not drawn)	i	nt	i	nt	nt
O=C(NC1CCCC1)N1CCC(c2nc3ccc(Cl)cc3[nH]2)CC1	i	nt	i	nt	nt
CCOC(=O)[C@]12CCCCC/C=C\1N(CCc1ccc(Cl)cc1)C(=O)[C@H]2CC(=O)NCc1ccc(C)o1	i	nt	i	nt	nt
COc1ccc2c(c1)C(=O)N1[C@H]3c4cc(Br)ccc4OC[C@@H]3[C@H](c3ccccc3)[C@]1(C)C(=O)N2	nt	78	nt	i	41
CCNc1ccc(C(=O)N/N=C/c2c(C)nn(-c3ccccc3)c2N2CCCC2)cc1[N+](=O)[O-]	i	70	i	i	i
COc1ccccc1-n1c(SCC(=O)Nc2cccc(S(N)(=O)=O)c2)nc2ccccc2c1=O	i	i	i	i	nt
COc1ccc(CNC(=O)/C=C/c2cc([N+](=O)[O-])ccc2OC(F)F)cc1OC	i	75	i	i	78
C=CCOC(=O)C(CO)NC(=O)CCCC(=O)O (stereo not drawn)	i	nt	i	nt	nt
O=C1c2cccc3cccc(c23)C(=O)N1OS(=O)(=O)c1ccc(Cl)cc1	i	52	i	i	i
O=C(/C=C/c1cc([N+](=O)[O-])ccc1OC(F)F)Nc1cccc2ccccc12	i	63	i	i	48
COCn1c(-c2ccc(OC)cc2)nc2ccccc21	i	i	i	i	nt
C/C(=N\NS(=O)(=O)c1ccc(Cl)c([N+](=O)[O-])c1)c1cc2ccccc2o1	i	54	i	i	59
O=C(COc1ncnc2ccccc12)Nc1cc([N+](=O)[O-])ccc1Cl	i	51	i	i	i
CCCn1c(=S)[nH]c2cc(C(=O)N3CCN(c4ccc(F)cc4)CC3)ccc2c1=O	i	55	i	i	i
